Inconclusive results are not listed. Active and inactive are the calls of the source. The calls were made as follows, unless noted: active = hit-call score of the fitted dose curve at least 0.9, where 1 is the maximum; inactive = score below 0.9.

Read-out in experiment [1]: E-selectin (Homo sapiens) (UniProt P16581)
The experiment can be described thus: BSK_SAg_Eselectin: BioMAP Diversity Plus: SAg Assay for Eselectin Biomarker Activity (AID 2283091). As to conditions: primary human HUVEC with PBMC; actives raise or lower the signal. The method in brief:
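Endpoint values derive from bidirectional fitting relative to DMSO, using ELISA-measured E-selectin in a human vascular co-culture (umbilical vein endothelium plus PBMC) sampled 24 h after dosing.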

Read-out in experiment [2]: Monokine induced gamma interferon (MIG), CXCL9 (gene 4283)
Description: BSK_SAg_MIG: BioMAP Diversity Plus: SAg Assay for Monokine induced gamma interferon (MIG) Biomarker Activity (AID 2283092). To be noted: primary human HUVEC with PBMC; actives raise or lower the signal. The method in brief: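 HUVEC plus human PBMC co-culture, chemicals dosed and MIG (CXCL9) quantified by ELISA at 24 h. Bidirectional curve fitting against DMSO as negative control and baseline, so both gain and loss of signal count as activity.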

Experiment [3] is described as follows: BSK_SAg_PBMCCytotoxicity: PBMC Cytotoxicity Assessment in the BioMAP Diversity Plus: SAg Assay (AID 2283093).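 Also: PBMC viability measured as Alamar Blue reduction fluorescence at 546/580 nm; fitted both ways against DMSO so a hit may be loss or gain of signal.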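 As to AC50: PBMC superantigen activated with SEB plus TSST-1 one hour after compound addition.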 To be noted: primary human HUVEC with PBMC. The method in brief:
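Alamar Blue reduction (6 h, ex/em 546/580 nm) read after 90 h culture of PBMC pre-dosed 1 h then stimulated with SEB plus TSST-1, 20 ng/mL each. Gain or loss of signal fitted relative to DMSO.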

Read-out in experiment [4]: Interleukin-8 (IL8), CXCL8 (gene 3576)
The experiment can be described thus: BSK_SAg_IL8: BioMAP Diversity Plus: SAg Assay for Interleukin-8 (IL8) Biomarker Activity (AID 2283094). As to conditions: primary human HUVEC with PBMC; actives raise or lower the signal. A digest of the protocol: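 Primary human endothelial cells with PBMC, exposed 24 h; IL-8 determined by ELISA, analysed bidirectionally relative to DMSO.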

Experiment [5] is described as follows: BSK_SAg_Proliferation: Cell Proliferation Assessment in the BioMAP Diversity Plus: SAg Assay (AID 2283095).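 Also: relative cell number as total protein by SRB absorbance in sub-confluent culture.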 As to conditions: primary human HUVEC with PBMC. A digest of the protocol: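 A human primary co-culture of umbilical vein endothelium and blood mononuclear cells receives compound; relative cell number is quantified at 96 h by SRB staining and 560 nm absorbance, with DMSO-referenced bidirectional curve fitting.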

A short description of experiment [6]: BSK_SAg_SRB: Viability Assessment in the BioMAP Diversity Plus: SAg Assay (AID 2283096).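 Also: cells read one day after compound addition; hits may be either gain or loss of signal compared with DMSO.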 As to conditions: primary human HUVEC with PBMC. A digest of the protocol:
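SRB absorbance at 560 nm served as the viability read-out. Cells (HUVEC plus peripheral blood mononuclear cells) were TCA-fixed and stained 24 h post-dosing; activity fitted in both directions against DMSO controls.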

Experiment [7] deals with human CYP19A1, CYP19A1 (gene 1588) (UniProt P11511). Description: NVS_ADME_hCYP19A1: NovaScreen (NVS) CYP450-related Enzyme Activity (ADME) Assay for human CYP19A1 (AID 2283098; active = hit-call score of the fitted dose curve at least 0.9, where 1 is the maximum;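 also: potency for inhibitors seen as loss of fluorescent enzyme signal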). A digest of the protocol:
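Primary testing was in duplicate at a single 10 uM concentration, with actives followed up in concentration-response series. Fluorescence read-out of recombinant enzyme activity at 0.5 h, cell-free. Acetonitrile was the negative-control baseline.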

The target of experiment [8] is human CYP2D6, CYP2D6 (gene 1565) (UniProt P10635). The experiment can be described thus: NVS_ADME_hCYP2D6: NovaScreen (NVS) CYP450-related Enzyme Activity (ADME) Assay for human CYP2D6 (AID 2283107; active = hit-call score of the fitted dose curve at least 0.9, where 1 is the maximum). The method in brief:
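Biochemical fluorescence assay, insect-cell-derived enzyme. Read at 1 h; inhibition taken from loss of signal against acetonitrile. Screened at 10 uM in duplicate, with concentration series for actives.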

Experiment [9] addresses human CYP1A1, CYP1A1 (gene 1543) (UniProt P04798). Description: NVS_ADME_hCYP1A1: NovaScreen (NVS) CYP450-related Enzyme Activity (ADME) Assay for human CYP1A1 (AID 2283100; active = hit-call score of the fitted dose curve at least 0.9, where 1 is the maximum). A digest of the protocol:
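Inhibition of recombinant CYP1A1 turnover was assessed fluorometrically in a biochemical format 1 h after compound exposure. Testing began at 10 uM in duplicate and progressed to concentration series reaching 20 uM, with on-plate positive and negative controls.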

Sequence of E-selectin (Homo sapiens) (P16581 whole entry, looked up): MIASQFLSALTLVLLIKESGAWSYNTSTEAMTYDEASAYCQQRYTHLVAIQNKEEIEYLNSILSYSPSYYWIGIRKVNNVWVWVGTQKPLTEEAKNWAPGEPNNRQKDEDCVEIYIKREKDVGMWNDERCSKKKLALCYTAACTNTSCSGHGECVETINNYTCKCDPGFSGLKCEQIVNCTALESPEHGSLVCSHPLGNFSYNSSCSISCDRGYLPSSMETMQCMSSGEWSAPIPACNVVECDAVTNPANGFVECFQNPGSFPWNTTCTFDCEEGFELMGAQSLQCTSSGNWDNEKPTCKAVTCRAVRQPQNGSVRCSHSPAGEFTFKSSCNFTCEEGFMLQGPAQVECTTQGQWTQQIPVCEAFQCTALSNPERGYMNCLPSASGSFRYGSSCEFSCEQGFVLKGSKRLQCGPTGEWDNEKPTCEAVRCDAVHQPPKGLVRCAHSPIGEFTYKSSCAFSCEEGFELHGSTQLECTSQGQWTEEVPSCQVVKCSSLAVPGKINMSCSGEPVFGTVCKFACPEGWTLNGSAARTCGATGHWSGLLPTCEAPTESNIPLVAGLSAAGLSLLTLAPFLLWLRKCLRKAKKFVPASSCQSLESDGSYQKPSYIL
Sequence of human CYP19A1, CYP19A1 (gene 1588) (P11511 whole entry, looked up): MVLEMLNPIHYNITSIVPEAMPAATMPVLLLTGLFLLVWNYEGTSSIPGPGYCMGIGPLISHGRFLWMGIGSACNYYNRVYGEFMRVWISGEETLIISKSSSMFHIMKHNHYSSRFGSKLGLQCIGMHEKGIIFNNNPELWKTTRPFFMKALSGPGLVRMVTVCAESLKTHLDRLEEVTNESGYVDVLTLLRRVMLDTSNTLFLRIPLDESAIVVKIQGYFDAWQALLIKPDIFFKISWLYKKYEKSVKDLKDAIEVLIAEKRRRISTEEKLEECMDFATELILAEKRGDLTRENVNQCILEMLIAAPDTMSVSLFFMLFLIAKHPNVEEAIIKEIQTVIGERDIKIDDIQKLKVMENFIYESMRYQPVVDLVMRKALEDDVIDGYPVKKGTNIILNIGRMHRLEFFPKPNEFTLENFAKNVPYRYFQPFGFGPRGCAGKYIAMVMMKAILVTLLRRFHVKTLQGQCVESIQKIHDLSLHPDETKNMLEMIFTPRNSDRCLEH
Sequence of human CYP2D6, CYP2D6 (gene 1565) (P10635 whole entry, looked up): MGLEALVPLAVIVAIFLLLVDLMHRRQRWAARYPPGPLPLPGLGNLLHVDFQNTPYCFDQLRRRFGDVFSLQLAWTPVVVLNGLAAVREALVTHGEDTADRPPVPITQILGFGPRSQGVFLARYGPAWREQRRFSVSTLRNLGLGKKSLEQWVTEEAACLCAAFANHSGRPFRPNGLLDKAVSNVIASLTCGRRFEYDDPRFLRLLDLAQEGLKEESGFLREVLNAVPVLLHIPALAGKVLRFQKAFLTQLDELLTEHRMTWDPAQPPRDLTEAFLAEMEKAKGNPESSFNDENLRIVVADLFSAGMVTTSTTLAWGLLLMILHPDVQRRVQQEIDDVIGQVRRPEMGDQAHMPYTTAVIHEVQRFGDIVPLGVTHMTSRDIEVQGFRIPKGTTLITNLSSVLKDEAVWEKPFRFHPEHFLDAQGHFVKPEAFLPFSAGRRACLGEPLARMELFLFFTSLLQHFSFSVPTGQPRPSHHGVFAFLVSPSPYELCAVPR
Sequence of human CYP1A1, CYP1A1 (gene 1543) (P04798 whole entry, looked up): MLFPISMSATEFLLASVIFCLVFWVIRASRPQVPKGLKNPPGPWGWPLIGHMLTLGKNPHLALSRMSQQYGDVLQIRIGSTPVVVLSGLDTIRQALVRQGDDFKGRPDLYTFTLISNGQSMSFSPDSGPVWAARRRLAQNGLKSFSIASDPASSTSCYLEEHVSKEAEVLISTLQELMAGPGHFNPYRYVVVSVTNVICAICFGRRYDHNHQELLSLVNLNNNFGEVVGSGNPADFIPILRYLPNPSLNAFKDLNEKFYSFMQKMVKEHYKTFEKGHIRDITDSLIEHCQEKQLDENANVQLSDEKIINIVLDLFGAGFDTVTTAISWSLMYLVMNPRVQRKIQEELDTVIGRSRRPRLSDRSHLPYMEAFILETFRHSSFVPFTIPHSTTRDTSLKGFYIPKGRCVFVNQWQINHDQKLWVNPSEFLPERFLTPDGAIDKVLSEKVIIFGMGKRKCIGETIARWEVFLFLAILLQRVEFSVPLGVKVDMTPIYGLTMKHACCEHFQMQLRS

With `Cc1cnccn1`, the result in experiment [1], in experiment [2], in experiment [3], in [4], in experiment [5] and in [6] was inactive.

What is called AC50 is the concentration giving half of the maximal activity seen. Turning to `CCN(CC)c1ccc(N=Nc2ccccc2)cc1`, the AC50 in experiment [1] was 13.8 µM (active); in experiment [3], 20 µM (active); in experiment [4], 29.4 µM (active); in experiment [5] it was 12.7 µM (active); in [6], 29.5 µM (active). For the same molecule, the outcome in experiment [2] was inactive.

As for `CC(C)CCCC(C)CCO` (stereo unspecified), the values for the AC50 in experiment [1], in [3] and in [5] were 20 µM (active), 30.6 µM (active) and 20 µM (active), respectively. Also, the result in experiment [2], in [4] and in [6] was inactive.

With `CCc1cc(Cc2cc(CC)c(N)c(CC)c2)cc(CC)c1N`, in [7], the AC50 is 1.7 µM (active).

With `CNS(=O)(=O)C(F)(F)C(F)(F)C(F)(F)C(F)(F)C(F)(F)C(F)(F)C(F)(F)C(F)(F)F`, the result in [1], in experiment [2], in [3], in [4], in [5] and in experiment [6] was inactive.

Turning to `O=C(O)CCC(F)(F)C(F)(F)C(F)(F)F`, the result in [1], in experiment [2], in experiment [3], in experiment [4], in [5] and in experiment [6] was inactive.

As for `O=C(F)C1(F)C(F)(F)C(F)(F)C(F)(F)C(F)(F)C1(F)F`, the outcome in [1], in experiment [2], in experiment [3], in experiment [4], in experiment [5] and in [6] was inactive.

As for `OCCCCC(F)(F)C(F)(F)C(F)(F)C(F)(F)F`, the outcome in experiment [1], in [2], in experiment [3], in experiment [4], in experiment [5] and in [6] was inactive.

For the molecule `FC(F)(F)C(F)(F)C(F)(F)C(F)(F)C(F)(F)C(F)(F)CC[Si](Cl)(Cl)Cl`, the outcome in [1], in [2], in experiment [3], in [4], in experiment [5] and in experiment [6] was inactive.

As to `Cc1cc(C)c(O)c(C(C)(C)C)c1`, the AC50 in [1] was 28.8 µM (active); in experiment [3], 31.7 µM (active); in [5], 31.2 µM (active); in experiment [6] it was 35.1 µM (active). The outcome in [2] and in experiment [4] was inactive.

For `CC(C)Nc1ccc(NC(C)C)c2c1C(=O)c1ccccc1C2=O`, in [7], the AC50 is 3.18 µM (active).

As for `COC(F)(C(F)F)C(F)(F)F` (stereo unspecified), the result in experiment [1], in experiment [2], in [3], in experiment [4], in experiment [5] and in experiment [6] was inactive.

Take `NC(=O)C(F)(F)C(F)(F)C(F)(F)C(F)F`: the outcome in experiment [1], in [2], in experiment [3], in experiment [4], in [5] and in experiment [6] was inactive.

In the case of `Cc1ccc(S(=O)(=O)C(I)I)cc1`, the AC50 in [1] was 5.14 µM (active); in [2], 6.86 µM (active); in [3], 1.43 µM (active); in experiment [4], 4.27 µM (active); in experiment [5], 0.866 µM (active); in [6], 5.34 µM (active).

On to `CCN(CC)c1ccc(C=O)cc1`, for which the result in [1], in experiment [2], in [3], in experiment [4], in experiment [5] and in experiment [6] was inactive.

In the case of `O=C1c2c(O)ccc(Nc3ccc(CCO)cc3)c2C(=O)c2c([N+](=O)[O-])ccc(O)c21`, the outcome in experiment [1] and in experiment [6] was inactive. Also, the AC50 in [2] is 33.7 µM (active); in experiment [3], 9.47 µM (active); in experiment [4], 0.379 µM (active); in experiment [5], 20 µM (active); in experiment [8], 5 µM (active).

As to `OCC(O)CC(F)(F)C(F)(F)C(F)(F)C(F)(F)C(F)(F)C(F)(F)C(F)(F)C(F)(F)F` (stereo unspecified), the result in [1], in experiment [2], in experiment [3], in experiment [4], in [5] and in [6] was inactive.

As for `CCN(CC)c1ccc2c(c1)Oc1cc(N(CC)CC)ccc1C21OC(=O)c2ccccc21`, the outcome in experiment [1], in experiment [2] and in [6] was inactive. Moreover, the AC50 in experiment [3] is 6.68 µM (active); in experiment [4] it was 10 µM (active); in experiment [5] it was 10 µM (active).

With `OCC(F)(F)C(F)(F)C(F)(F)CO`, the result in experiment [1], in experiment [2], in experiment [3], in [4], in experiment [5] and in experiment [6] was inactive.

`CCCCCCCCn1sc(Cl)c(Cl)c1=O`: the molecule was classed as inactive in experiment [9].

The values above are taken from PubChem BioAssay (EPA / NIEHS).
